According to PubChem BioAssay AID463173 (ICCB-Longwood Screening Facility, Harvard Medical School, 2010):
In all, about 52,000 compounds went through this assay and about 4,300 (8.3%) were called active. The sample as a whole holds a higher share of actives than the screen did. Values without a mark were called inactive. No stated cut-off is given here; in the data, active means survival mostly below about 52% (no sharp cut-off); inactive means mostly above about 56%.

tested on: DeltatarO mutant; assay: S. aureus survival, RN4220 and DeltatarO strains – OD600, teichoic acid synthesis inhibitors, primary screen (AID 463173); conditions: S. aureus RN4220 wild type/DeltatarO growth, OD600, 18 h, hits give low values, screened at 18.75 µg/mL (by protocol)

SMILES | survival
Cc1cccc(-c2nc(SCc3ccc(Br)cc3)n3[nH]c(=O)cc3n2)c1 | 92%
COc1cc(NC(=O)C(CCS(C)(=O)=O)N2Cc3ccccc3C2=O)cc(OC)c1OC (stereo not drawn) | 55%
COc1ccc(C(C)=O)cc1CSc1nc(NCc2ccccc2)c2ccccc2n1 | 89%
Cc1ccccc1NC(=O)c1c(NC(=O)c2ccccc2F)sc2c1CCC(C)C2 (stereo not drawn) | 63%
CCS(=O)(=O)Nc1ccc2[nH]c(=O)[nH]c2c1 | 88%
COC(=O)c1sc(-c2ccccc2)cc1NC(=O)Nc1ccc(F)cc1 | 21% (active)
CCOc1ccc(-c2n[nH]c3c2C(c2ccccc2OC)N(c2ccc(Br)cc2)C3=O)cc1 (stereo not drawn) | 69%
CSc1ccc(C2c3[nH]c4ccccc4c3CCN2C(=O)CCc2ccccc2)cc1 (stereo not drawn) | 87%
CC(=O)c1ccc(N2CCN(S(=O)(=O)c3cc(-c4onc(C)c4C)ccc3C)CC2)cc1 | 84%
COc1ccc(C(=O)Nc2ccc3nc4c(c(Nc5ccccc5OC)c3c2)CCCC4)c(OC)c1 | 48% (active)
COc1cccc(N2CC(NC(=O)CCCc3ccccc3)CC2=O)c1 (stereo not drawn) | 69%
CCOC(=O)c1ccc(-n2c(CCC(=O)O)ccc2-c2ccccc2)cc1O | 43% (active)
CC(=O)Nc1ccc(S(=O)(=O)NCC2CCC(C(=O)NCc3ccccc3)CC2)cc1 (stereo not drawn) | 71%
O=C(NCc1ccc(Cl)cc1)c1ccc2c(c1)NC(=O)C(CS(=O)(=O)Cc1ccccc1Cl)N2 (stereo not drawn) | 94%
CN(C1CCCCC1)C(c1ccc(F)cc1)c1nnnn1C1CCCCC1 (stereo not drawn) | 83%
COC(=O)c1ccc(NC(=O)CC2C(=O)N(c3ccccc3)C(=O)N2Cc2ccc(F)cc2)cc1 (stereo not drawn) | 55%
Cc1ccc(Nc2nc3ccccc3nc2-n2nc(C)cc2C)c(Cl)c1 | 70%
CSc1ccc(CCNC(=O)c2ccc(-c3nc(COc4ccccc4)c(C)o3)cc2)cc1 | 91%
Cc1ccc(CSCCNC(=O)C2CCN(S(=O)(=O)Cc3ccccc3)CC2)cc1 | 99%
COCCCNC(=O)CCCN1C(=O)CCn2nc(-c3cccn3C)cc21 | 97%
Cc1oc(-c2ccc(C(=O)NCCCOC(C)C)cc2)nc1CS(=O)(=O)c1ccccc1 | -4% (active)
CCC(=O)N1CCc2cc(Br)cc(S(=O)(=O)NCCc3ccc(C)cc3)c21 | 85%
CCC(=O)Nc1ccc(-c2nc3ncccc3o2)cc1C | 73%
CCCS(=O)(=O)NCCc1sc2nc(-c3ccc(F)cc3)nn2c1C | 76%

SMILES | survival
CC(Oc1ccccc1)C(=O)Nc1ccc(C(=O)OCc2cc(=O)n3ccsc3n2)cc1 (stereo not drawn) | 87%
O=C(/C=C/c1ccccc1)Nc1nc2n(n1)C(c1ccc(F)cc1)C=C(c1ccccc1)N2 (stereo not drawn) | 44% (active)
Cc1nn(Cc2noc(C(=O)NCc3cccc(F)c3)n2)c(C)c1Br | 71%
Cc1ccc(C)c(CSc2nc3ncccc3[nH]2)c1 | 73%
COc1ccc(N2CC(NC(=O)c3ccc(Br)o3)CC2=O)cc1 (stereo not drawn) | 81%
COc1nnc(-c2ccc(N3CCCCC3)c(NC(=O)c3ccc(Cl)cc3)c2)c2ccccc12 | 107%
Cc1cccc2cc(CN(CCO)S(=O)(=O)c3ccc(Cl)cc3)c(=O)[nH]c12 | 82%
Fc1cccc(Cl)c1CNc1n[nH]c(-c2ccco2)n1 | 76%
Cc1ccc(Oc2c(C(F)(F)F)oc3cc(OCC(=O)NC4CCCCC4)ccc3c2=O)cc1 | 46% (active)
CCOc1ccc(CCNC(=O)CCCn2c(=O)c3cccn3c3cccnc32)cc1OCC | 93%
CC(C)(C)c1ccc(-c2nc3cc(NC(=O)c4cc5ccccc5o4)ccc3o2)cc1 | 71%
CCN1CCN(c2c(S(=O)(=O)c3ccc(C)c(C)c3)cnc3cc(OC)c(OC)cc23)CC1 | 75%
Cc1ccc2oc(-c3cc(NC(=O)/C=C/c4ccco4)ccc3Cl)nc2c1 | 40% (active)
O=c1c(NCCc2ccc(Cl)cc2)nccn1-c1ccccc1 | 55%
Cc1ccc2oc(C(=O)Nc3c(C(=O)c4ccc(C)c(F)c4)oc4ccccc34)cc(=O)c2c1 | 58%
COc1cccc(C2CC(=O)Nc3cc(OC)c(OC)c(OC)c32)c1OC(C)C (stereo not drawn) | 93%
CCOc1ccccc1-c1nc(SCC(=O)c2ccc(OC)c(Br)c2)n[nH]1 | 53%
CCc1ccc(NCc2cccn2-c2nnc(N3CCCCCC3)s2)cc1 | -6% (active)
COc1cccc(-n2c(-c3ccccc3F)nc3c(cnn3-c3ccc(C)cc3)c2=O)c1 | 75%
O=C(CSc1ccc(-c2cccs2)nn1)Nc1ccccc1 | 76%
COc1ccccc1C(=O)Nc1c(C(=O)N(C)c2ccccc2)sc2nc(C)cc(C)c12 | 58%
Cc1ccccc1C(=O)NCCc1sc(-c2ccc(Cl)cc2)nc1C | 100%
COc1ccc(OC)c2sc(N3CCN(C(=O)C(C)(C)C)CC3)nc12 | 89%
Cc1ccc2c(CNCC(C)c3ccccc3)c(C(=O)O)n(Cc3ccccc3C)c2c1 (stereo not drawn) | 70%

SMILES | survival
Cc1cccc(C(CC(=O)NCC2(c3ccccc3)CCCC2)c2ccccc2)c1O (stereo not drawn) | 38% (active)
CCN(CC)c1ncccc1C(=O)NCc1cccs1 | 81%
N#Cc1c(/N=C/c2ccco2)oc(-c2ccccc2)c1-c1ccccc1 | 98%
O=C(Nc1ccc(Cl)cc1C(F)(F)F)c1cc(S(=O)(=O)NCc2ccccc2)ccc1F | 130%
CCc1ccc(-n2nc(C)c3c(C(=O)N4CCN(c5ccccc5)CC4)cc(C)nc32)cc1 | 94%
CC(C)(C)C(=O)C1C2C3COC(O3)C(=O)C2C2C=Cc3ccccc3N21 (stereo not drawn) | 124%
Cc1ccc(NC(=O)c2oc3ccc(S(=O)(=O)N4CCCCCC4)cc3c2C)cc1Cl | 86%
CCOc1ccc2nc(Cl)c(C3CC(c4ccc(C)cc4)=NN3C(=O)CCC(=O)O)cc2c1 (stereo not drawn) | 50%
COc1ccc2oc(=O)c(C(=O)Nc3cccc(C(=O)O)c3)cc2c1 | 50% (active)
CCOc1ccc(CCNC(=O)c2nnc(Cc3ccc(Cl)cc3Cl)o2)cc1OCC | 83%
N#Cc1cccc(NC(=O)C2CCN(c3ncccn3)CC2)c1 | 66%
CCOC(=O)c1cnc2c(C)c(Cl)ccc2c1NCCc1ccc(OC)c(OC)c1 | 17% (active)
CCOc1ccccc1NC(=O)NC1(C(=O)NCc2ccco2)CCCCC1 | 84%
Cc1cccc(-c2nc(CSCC(=O)NCCc3ccc(Cl)cc3)c(C)o2)c1 | -7% (active)
COc1ccc2c(c1)c1c(c(=O)n(Cc3ccccc3)c(=O)n1Cc1cccc(Cl)c1)n2C | 82%
CCC(C)NC(=O)C1CCCN(S(=O)(=O)c2ccc(C)c(Cl)c2)C1 (stereo not drawn) | 94%
Cc1ccc(O)c(NC(=O)CCSc2nc(-c3ccco3)cc(C(F)(F)F)n2)c1 | 28% (active)
CCOC(=O)c1nc(Nc2ccc(Cl)cc2)c2c(C)noc2n1 | 68%
O=C1c2ccccc2C(=O)N1COc1cccc2cccnc12 | 97%
O=C(CSc1nc(-c2ccccc2F)nc2cc(=O)[nH]n12)Nc1cccc(C(F)(F)F)c1 | 69%
CCc1ccc(N=C2NC(=O)CC(C(=O)Nc3ccc(OC)cc3)S2)cc1 (stereo not drawn) | 87%
Nc1nnc(CCN2C(=O)CSC2=O)s1 | 95%
N#Cc1nc(/C=C/c2ccc(F)cc2)oc1N1CCN(c2ccccc2)CC1 | 73%
Cc1cc(C)nc(SCC(=O)Oc2ccc3oc(=O)cc(C)c3c2)n1 | 95%

SMILES | survival
Cc1cccc(N(C)S(=O)(=O)c2ccc3c(c2)NC(=O)CC(=O)N3)c1 | 86%
CSc1ccc(CCNC(=O)c2cc3cc4cc(C)ccc4nc3s2)cc1 | 144%
CCOC(=O)c1ccc(NC(=O)Cn2nnc(-c3ccc(C(F)(F)F)cc3)n2)cc1 | 87%
O=C(CCCCCn1c(=O)c2sccc2n(CC(=O)Nc2cccc(Cl)c2)c1=O)NCc1ccc2c(c1)OCO2 | 57%
CCOC(=O)c1c(NC(=O)c2cc3nc(-c4ccc(Br)cc4)cc(C(F)(F)F)n3n2)sc(C(C)=O)c1C | 83%
Cc1ccc(C)c(Nc2ncnc3c2cnn3-c2ccc(F)cc2)c1 | -1% (active)
O=c1c(S(=O)(=O)c2ccccc2)cn(Cc2cccc(F)c2)c2cc(N3CCOCC3)c(F)cc12 | 78%
Cc1ccc2oc(C(=O)Nc3ccc(S(=O)(=O)N4CCCC(C)C4)cc3)cc(=O)c2c1 (stereo not drawn) | 69%
COC(=O)c1sccc1S(=O)(=O)N(CC(=O)NCc1ccc(C)cc1)c1ccc(C)c(C)c1 | 68%
CCc1c(C)nc2nc(-c3ccccc3)nn2c1NCc1ccc(C)cc1 | -4% (active)
CC(C)c1ccc(C(=O)CC2(O)C(=O)N(CCc3ccccc3)c3ccc(Cl)cc32)cc1 (stereo not drawn) | 33% (active)
CCN(c1ccc(C)cc1C)S(=O)(=O)c1nnc(NC(=O)CC(C)C)s1 | 75%
Cc1cccc(-c2noc(CN(C(=O)COc3ccc(Br)cc3C)C(C)C)n2)c1 | 45% (active)
Cc1ccccc1Cn1nnc2c(=O)[nH]c(C3CCCN(C(=O)c4ccc(F)cc4)C3)nc21 (stereo not drawn) | 114%
CC(=O)N1CCc2cc(CNC(=O)Nc3ccc(Br)c(C)c3)ccc21 | 87%
Fc1ccc(N2CCN(c3nc4ccccc4c4nc(-c5cccnc5)nn34)CC2)cc1 | 93%
COc1ccc(N2CCN(C(CNC(=O)C(=O)NCc3cccnc3)c3cccnc3)CC2)cc1 (stereo not drawn) | 102%
COc1cccc(-c2cn3c(n2)sc2cc(C(=O)NCCc4ccc(OC)c(OC)c4)ccc23)c1 | 49%
COC(=O)C(Cc1c[nH]c2ccccc12)NC(=O)COc1cccc(C)c1 (stereo not drawn) | 65%
COc1ccc(NC(=O)CSc2nc3c(oc4ccccc43)c(=O)n2-c2ccc(C)c(C)c2)cc1 | 82%
Cc1nn(C(C)(C)C)c(OC(=O)c2cccc(F)c2)c1Sc1ccccc1 | 24% (active)
